{"source": "the supplement of paper PMC8728848", "assay_in_all_cases": "glycan array binding signal (z-score within array); higher = stronger binding", "details_in_all_cases": "glycan notation: IUPAC condensed, linker removed", "key": {"[1]": {"molecular_target": "GlcNAc(b1-3)Gal(b1-4)GlcNAc(b1-6)[Gal(b1-3)]GalNAc", "outline": "(§1)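 From the Consortium for Functional Glycomics database, 3228 arrays were curated, keeping only those whose protein sequence was available. Binding is given as a within-array Z-score averaged across arrays sharing a protein sequence and across linkers. Negative Z-scores can be read as non-binding.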"}, "GlcNAc(b1-4)GlcNAc": {"molecular_target": "GlcNAc(b1-4)GlcNAc", "outline": "as §1"}, "Kdn(a2-3)Gal(b1-3)GlcNAc": {"molecular_target": "Kdn(a2-3)Gal(b1-3)GlcNAc", "outline": "as §1"}, "Kdn(a2-3)Gal(b1-4)Glc": {"molecular_target": "Kdn(a2-3)Gal(b1-4)Glc", "outline": "as §1"}, "[2]": {"molecular_target": "Man(a1-2)Man(a1-2)Man(a1-3)Man", "outline": "as §1"}, "[3]": {"molecular_target": "Neu5Ac(a2-3)Gal(b1-3)GlcNAc(b1-2)[Neu5Ac(a2-3)Gal(b1-3)GlcNAc(b1-4)]Man(a1-6)[Neu5Ac(a2-3)Gal(b1-3)GlcNAc(b1-2)Man(a1-3)]Man(b1-4)GlcNAc(b1-4)GlcNAc", "outline": "as §1"}, "[4]": {"molecular_target": "Neu5Ac(a2-3)Gal(b1-3)GlcNAc6S", "outline": "as §1"}, "[5]": {"molecular_target": "Neu5Ac(a2-3)Gal(b1-4)GlcNAc(b1-2)Man", "outline": "as §1"}, "[6]": {"molecular_target": "Neu5Ac(a2-3)Gal(b1-4)[Fuc(a1-3)]GlcNAc(b1-6)[Neu5Ac(a2-3)Gal(b1-3)]GalNAc", "outline": "as §1"}, "[7]": {"molecular_target": "Neu5Ac(a2-6)Gal(b1-4)GlcNAc(b1-2)Man(a1-3)[GlcNAc(b1-4)][Neu5Ac(a2-6)Gal(b1-4)GlcNAc(b1-2)Man(a1-6)]Man(b1-4)GlcNAc(b1-4)GlcNAc", "outline": "as §1"}, "[8]": {"molecular_target": "Neu5Ac(a2-6)Gal(b1-4)GlcNAc(b1-2)Man(a1-3)[Neu5Ac(a2-3)Gal(b1-4)GlcNAc(b1-2)Man(a1-6)]Man(b1-4)GlcNAc(b1-4)GlcNAc", "outline": "as §1"}, "[9]": {"molecular_target": "Neu5Ac(a2-6)Gal(b1-4)GlcNAc(b1-2)Man(a1-3)[Neu5Ac(a2-6)Gal(b1-4)GlcNAc(b1-2)Man(a1-6)]Man(b1-4)GlcNAc(b1-4)[Fuc(a1-6)]GlcNAc", "outline": "as §1"}, "[10]": {"molecular_target": "Neu5Ac(a2-6)Gal(b1-4)GlcNAc(b1-2)Man(a1-6)Man(b1-4)GlcNAc(b1-4)GlcNAc", "outline": "as §1"}, "[11]": {"molecular_target": "Neu5Ac(a2-6)Gal(b1-4)GlcNAc(b1-3)Gal(b1-3)GlcNAc", "outline": "as §1"}, "[12]": {"molecular_target": "Neu5Ac(a2-8)Neu5Ac(a2-8)Neu5Ac", "outline": "as §1"}}, "note": "The sample as a whole holds a higher share of the strongest signals than the screen did."}
{"binder": "Gal-9-hFc (Mus musculus), O08573-2 (protein) MALFSAQSPYINPIIPFTGPIQGGLQEGLQVTLQGTTKSFAQRFVVNFQNSFNGNDIAFHFNPRFEEGGYVVCNTKQNGQWGPEERKMQMPFQKGMPFELCFLVQRSEFKVMVNKKFFVQYQHRVPYHLVDTIAVSGCLKLSFITFQTQNFRPAHQAPMAQTTIHMVHSTPGQMFSTPGIPPVVYPTPAYTIPFYTPIPNGLYPSKSIMISGNVLPDATRFHINLRCGGDIAFHLNPRFNENAVVRNTQINNSWGQEERSLLGRMPFSRGQSFSVWIICEGHCFKVAVNGQHMCEYYHRLKNLQDINTLEVAGDIQLTHVQT", "values": [{"measurement": "glycan array binding signal (z-score)", "setting": "[1]", "result": -0.325}, {"measurement": "glycan array binding signal (z-score)", "setting": "GlcNAc(b1-4)GlcNAc", "result": 4.66}, {"measurement": "glycan array binding signal (z-score)", "setting": "Kdn(a2-3)Gal(b1-3)GlcNAc", "result": -0.153}, {"measurement": "glycan array binding signal (z-score)", "setting": "Kdn(a2-3)Gal(b1-4)Glc", "result": 2.38}, {"measurement": "glycan array binding signal (z-score)", "setting": "[2]", "result": -0.431}, {"measurement": "glycan array binding signal (z-score)", "setting": "[3]", "result": -0.482}, {"measurement": "glycan array binding signal (z-score)", "setting": "[4]", "result": -0.023}, {"measurement": "glycan array binding signal (z-score)", "setting": "[5]", "result": 3.47}, {"measurement": "glycan array binding signal (z-score)", "setting": "[6]", "result": 0.233}, {"measurement": "glycan array binding signal (z-score)", "setting": "[7]", "result": -0.272}, {"measurement": "glycan array binding signal (z-score)", "setting": "[8]", "result": -0.448}, {"measurement": "glycan array binding signal (z-score)", "setting": "[9]", "result": -0.496}, {"measurement": "glycan array binding signal (z-score)", "setting": "[10]", "result": -0.192}, {"measurement": "glycan array binding signal (z-score)", "setting": "[11]", "result": -0.307}, {"measurement": "glycan array binding signal (z-score)", "setting": "[12]", "result": 2.03}]}
